# Source: PubChem (National Center for Advancing Translational Sciences (NCATS))
# Compounds with a hit are over-represented: about 11% of the library has one in this group of screens.
# G9a inh: qHTS Assay for Inhibitors of Histone Lysine Methyltransferase G9a | 350,000 tested, 8.8% active | AID 504332, 2011 | Potency, µM (top dose mostly 102 µM), without a hit: top-dose activity, negative = inhibition, hits mostly inhibitors | G9a H3K9 monomethylation, AlphaScreen, 2 h | Histone-lysine N-methyltransferase EHMT2 (Homo sapiens), Q96KQ7; also: potency is read from the fitted curve at half-maximal effect; % is scaled to controls: 0 for no effect and ±100 for the full control effect; nearly all actives have a fitted effect of over 75% in size
#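 G9a (20 nM) preincubated 15 min RT with compounds, then 500 nM biotinylated H3K9 peptide and 20 uM SAM added; 2 h RT reaction. Monomethyl-H3K9 product detected by AlphaScreen with anti-H3K9me1 antibody, streptavidin donor and anti-rabbit IgG acceptor beads.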
# PI5P4Ka inh: qHTS for Inhibitors of phosphatidylinositol 5-phosphate 4-kinase (PI5P4K) | Phosphatidylinositol 5-phosphate 4-kinase type-2 alpha (Homo sapiens), P48426 | PI5P4Kalpha enzyme, ADP-Glo luminescence, 60 min; stronger effect = lower value | max response, % | 330,000 tested, 1.2% active; active = max response of -50% or lower; inconclusive = between -30% and -50%; inactive = -30% or higher; also: value at the top dose of about 77 µM; % is scaled to controls: 0 for no effect and ±100 for the full control effect
# Target sequence (P48426 whole entry, looked up): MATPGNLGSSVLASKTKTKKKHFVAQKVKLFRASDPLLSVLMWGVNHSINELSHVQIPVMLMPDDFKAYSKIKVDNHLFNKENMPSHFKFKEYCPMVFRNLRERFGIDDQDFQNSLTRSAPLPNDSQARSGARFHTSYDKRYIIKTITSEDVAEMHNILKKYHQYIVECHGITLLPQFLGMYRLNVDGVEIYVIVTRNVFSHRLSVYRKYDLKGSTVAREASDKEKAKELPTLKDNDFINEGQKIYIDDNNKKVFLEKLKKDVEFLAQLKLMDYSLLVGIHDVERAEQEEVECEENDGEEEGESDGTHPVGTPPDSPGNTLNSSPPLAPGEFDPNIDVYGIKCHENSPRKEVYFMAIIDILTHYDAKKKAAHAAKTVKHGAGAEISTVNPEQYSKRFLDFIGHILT
#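 ADP-Glo luminescence end-point read after a 60 min room-temperature kinase reaction of PI5P4Kalpha plus substrate, initiated with ATP at 5 microM final. Buffer: 0.038 M HEPES pH 7.4, EGTA, 0.1% CHAPS, 5% DMSO.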
# L3MBTL1 block: qHTS Assay for the Inhibitors of L3MBTL1; Lethal(3)malignant brain tumor-like protein 1 (Homo sapiens), Q9Y468; Potency, µM (doses to about 57.1 µM), without a hit: at the top dose activity, negative = inhibition, most hits filed as inhibitors; 230,000 tested, 0.66% active; AlphaScreen L3MBTL1–H3K9me1 peptide binding; also: potency is read from the fitted curve at half-maximal effect; % is scaled to controls: 0 for no effect and ±100 for the full control effect; nearly all actives have a fitted effect of over 60% in size
#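 First, the protein-peptide complex forms for 30 min at room temperature (L3MBTL1 50 nM, biotinylated H3K9me1 peptide 75 nM). Next, compounds are pin-transferred and incubated 30 min. Finally, AlphaScreen beads are added and read after 30 min.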
# BAZ2B block: qHTS Assay for Inhibitors of BAZ2B; 360,000 tested, 4.4% active; AlphaScreen BAZ2B-H3K14Ac peptide displacement; Potency, µM (series often up to 114 µM), for the others: at the highest dose activity change, negative = inhibition, actives largely listed as inhibitors; AID 504333, 2011; also: potency is read from the fitted curve at half-maximal effect; % is scaled to controls: 0 for no effect and ±100 for the full control effect; nearly all actives have a fitted effect of over 60% in size
#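 AlphaScreen displacement: compounds (up to 110uM) incubated 30 min at room temperature with a preformed 50 nM BAZ2B/50 nM biotinylated H3K14Ac peptide complex in PBS pH 7.4 with Tween-20. Donor and acceptor beads at 10 ug/mL final added, 20 min light-protected before reading.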
# JMJD2A Tudor: qHTS Assay for Inhibitors of JMJD2A-Tudor Domain; Lysine-specific demethylase 4A (Homo sapiens), O75164; AlphaScreen JMJD2A-Tudor / H3K4me3 peptide binding; Potency, µM (titrated, usually from 114 µM), without a hit: at the top dose activity change, negative = inhibition, usual class: inhibitors; 390,000 tested, 4.4% active; also: potency is read from the fitted curve at half-maximal effect; % is scaled to controls: 0 for no effect and ±100 for the full control effect; nearly all actives have a fitted effect of over 50% in size
# HP1b chromo inh: HTS for Inhibitors of HP1-beta Chromodomain Interactions with Methylated Histone Tails | AlphaScreen HP1-beta / biotin-H3K9me3 peptide binding | Potency, µM (series often up to 114 µM), for the others: top-dose activity change, negative = inhibition, usual class: inhibitors | 390,000 tested, 0.56% active; also: potency is read from the fitted curve at half-maximal effect; nearly all actives have a fitted effect of over 70% in size
# Target sequence (P83916 whole entry, looked up): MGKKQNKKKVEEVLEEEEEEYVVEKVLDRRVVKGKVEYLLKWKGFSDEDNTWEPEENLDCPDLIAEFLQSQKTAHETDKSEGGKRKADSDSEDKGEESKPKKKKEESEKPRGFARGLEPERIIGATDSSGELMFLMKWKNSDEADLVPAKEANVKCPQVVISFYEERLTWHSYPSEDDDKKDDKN
#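 AlphaScreen: HP1-beta (50 nM) preformed 30 min with biotin-H3(1-18)K9me3 peptide (50 nM) in PBS pH 7.4, 0.01% Tween-20. Compound added for 30 min at RT, then streptavidin donor/nickel chelate acceptor beads (10 ug/mL) for 30 min.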
# An asterisk follows results filed as active; ? = inconclusive; / = not tested or not shown; [ ] = another dose, or the depositor's remark. Unless noted, calls follow the shape of the dose curve; as a rule, active = well fitted inhibition curve with a large enough effect; inconclusive = small, poorly fitted or top-dose-only effect; inactive = no such curve, though single readings can be large or run the other way.
SMILES,G9a inh,PI5P4Ka inh,L3MBTL1 block,BAZ2B block,JMJD2A Tudor,HP1b chromo inh
CCOc1ccc(-n2nc(CO)c(C(=O)NCC(c3ccccc3)c3ccccc3)n2)cc1,7%[59 µM],/,/,0%,2%,27%
CC(=O)c1cccc(NC(=S)NC(=O)c2ccc(Cl)cc2)c1,-12%[59 µM],7,-3%,-3%,?,14%
CSc1ccc(CN2CCSCC2)cc1,13µM*,-6,-4%,79µM*,13µM*,?
Cc1cc(SCC(N)=O)nc(SCC(=O)c2ccccc2)n1,28µM*,-1,-1%,2%,-4%[57.1 µM],69%
CCN(CC)C(=O)Cn1cc(S(=O)(=O)CC(=O)Nc2ccc(C(N)=O)cc2)c2ccccc21,45µM*,3,/,-23%,-20%,37%
CCOc1cccc2cc(C(=O)Oc3ccc(OC)cc3)c(=O)oc12,20µM*,3,-8%,-25%,-29%,12%
Cc1cccc(NC(=S)NNC(=O)c2ccccc2Br)c1,5µM*,-4,3%,12%,-15%,5%
COc1ccc(NC(=O)C2CCN(C(=O)c3cccs3)CC2)c(OC)c1,7%[12.7 µM],?,3%,-32%,28µM*,?
CCC(C)Sc1nnc(Cc2cc(=O)[nH]c(=O)[nH]2)n1-c1ccc(F)cc1 (stereo not drawn),40µM*,2,/,42%,-12%,67%
O=C(Nc1nnc(-c2ccc(Cl)cc2)o1)Nc1ccccc1Cl,11%[2.33 µM],-4,-2%,-4%[57.1 µM],-12%,42%
N#C/C(=C/c1ccc(N2CCCCCC2)o1)c1ccc(Cl)cc1,7.9µM*,/,/,45µM*,40µM*,-35%
Cc1cccc(NC(=O)CS(=O)(=O)c2nc(-c3ccccc3)cn2-c2cccc(Cl)c2)c1C,-28%[59 µM],/,/,-21%,-25%,24%
CCOC(=O)C1CCN(CC(C)(C)NS(=O)(=O)c2ccccc2)CC1,?,1,/,-27%,1.8µM*,79µM*
O=[N+]([O-])c1cccc(OCCN2CCC(Cc3ccccc3)CC2)c1,11µM*,-7,-6%,56µM*,14µM*,?
CCOc1ccc(CNC(=O)c2oc3c(c2C)-c2nn(Cc4cccc(Cl)c4)cc2CC3)cc1,-20%[59 µM],/,/,-14%,-17%,35%
O=C(NC(=S)Nc1ccc(NC(=O)c2ccco2)cc1)c1ccccc1,?,6,2%,0%,35µM*,-9%
Oc1ccc(N=Nc2ccc3ccccc3c2)cc1,-3%[0.501 µM],41,-6%[2.29 µM],32µM*,45µM*,?
CC1=CS(=O)(=O)CC1Sc1nc2ccccc2[nH]1 (stereo not drawn),79µM*,-10,18%,-6%,-35%,24%
COc1ccc(-c2nc(N)n(C(=O)c3ccccc3)n2)cc1,-26%,-1,-6%[11.4 µM],-21%,-4%,34%
COC(=O)c1sccc1S(=O)(=O)N(CC(=O)NCc1ccc(C)cc1)c1ccc(Cl)cc1,2%[59 µM],/,/,-7%,-18%,29%
Cc1ccc(O)c(C(=O)c2cnc3c(c2)CN(C)C(=O)N3)c1,?,/,/,-8%,-16%,-10%
Cc1ccc2c(c1)nnn2C1CCN(S(=O)(=O)c2ccc(C(=O)N3C(C)CCCC3C)cc2)CC1 (stereo not drawn),25µM*,1,-1%,?,50µM*,5%
CCOC(=O)c1scc(-c2ccc(C)cc2)c1S(=O)(=O)N1CCN(c2ccccc2F)CC1,-5%[59 µM],/,/,-2%,-10%,26%
COC(=O)c1ccccc1NC(=O)CCCn1c(=O)c2cccn2c2cccnc21,-29%[59 µM],/,/,-11%,-21%,19%
O=C(Nc1ccccc1F)c1ccc(Cn2nc(N3CCN(c4ccccc4)CC3)ccc2=O)o1,?,/,/,32µM*,50µM*,8%
SMILES,G9a inh,PI5P4Ka inh,L3MBTL1 block,BAZ2B block,JMJD2A Tudor,HP1b chromo inh
CCCC(=O)Nc1c2c(nn1-c1ccccc1)CSC2,18%[59 µM],-2,/,-1%,-24%,13%[57 µM]
S=c1[nH]nc(C2CCCCC2)n1/N=C/c1cccc(Cl)c1Cl,8.9µM*,1,/,-4%,-36%,-14%
CC(C)Oc1ccc(C(=O)CCN2CCOCC2)cc1,/,2,/,/,3%,56%
Cc1ccc(CNC(=O)c2ccc3c(=O)n(-c4ccccc4)c(=O)[nH]c3c2)cc1,1%[59 µM],/,/,-1%,0%,43%
Cc1cccc(N2CCN(c3ncnc4c3nc3n4CCCCC3)CC2C)c1 (stereo not drawn),?,/,/,?,?,-27%
CCc1cccc(OCCN2CCCC2)c1,?,-5,-7%,56µM*,32µM*,?
Cc1ccc(NC(=O)CNC(=O)c2cccs2)nc1,-30%,-13,8%,-4%,-5%,27%
CCc1ccc(CNC(=O)Cn2nc(-c3ccc(Cl)cc3)ccc2=O)cc1,6%[59 µM],/,/,6%,-7%,34%
Cc1ccc(CSc2cc(C)[nH]c(=O)n2)cc1,3%,?,/,50µM*,-28%,5%[57 µM]
O=C1c2ccccc2C(=O)N1CCCC(=O)N1CCCc2ccccc21,-26%,-3,3%,-2%,-10%,42%
Cc1cc(Cl)c(OCCOCCN2CCC(C)CC2)c(Br)c1,?,-7,11%,?,7.9µM*,-20%
COc1ccccc1Cc1nc2ccccc2nc1SCC(=O)NCc1ccc(F)cc1,-3%[59 µM],/,/,12%,-6%,20%[57 µM]
COc1ccc(CNc2ccccn2)c(O)c1,/,-4,44%,-8%,0%,41%
CCOc1ccc(C2CC(=O)n3nc(C45CC6CC(CC(C6)C4)C5)nc3S2)cc1OC (stereo not drawn),-6%[2.33 µM],-3,3%,-3%,-23%,-12%
Cc1ccc(NC(=O)C2CCCN(c3nnc(C)c4c(C)n(-c5ccccc5)nc34)C2)cc1Cl (stereo not drawn),-25%[59 µM],/,/,?,-20%,83%
